# The source made the active and inactive calls. Rule for the calls: active = hit-call score of the fitted dose curve at least 0.9, where 1 is the maximum; inactive = score below 0.9.
# Test: APR_HepG2_MitoMembPot_1hr: Apredica 1-hour HepG2 Assay for Mitochondrial Membrane Potential (AID 2282675)
# Details: imaging, actives raise or lower the signal
# Method: APR_HepG2_1hr is a cell-based, multiplexed-readout assay that uses HepG2, a human liver cell line, with measurements taken at 1 hour after chemical dosing in a 384-well plate.APR_HepG2_MitoMembPot_1hr is one of 10 assay component(s) measured or calculated from the APR_HepG2_1hr assay. It is designed to make measurements of dye binding, a form of membrane potential reporter, as detected with fluorescence intensity signals by HCS Fluorescent Imaging technology.Data from the assay component APR_HepG2_MitoMembPot_1hr was analyzed into 1 assay endpoint. This assay endpoint, APR_HepG2_MitoMembPot_1hr, was analyzed with bidirectional fitting relative to DMSO as the negative control and baseline of activity. Using a type of membrane potential reporter, gain or loss-of-signal activity can be used to understand changes in the signaling. Furthermore, this assay endpoint can be referred to as a primary readout, because this assay has produced multiple assay endpoints where this one serves a signaling function. To generalize the intended target to other relatable targets, this assay endpoint is annotated to the cell morphology intended target family, where the subfamily is organelle conformation.
# Cells were treated with dimethyl sulfoxide (DMSO) as a solvent control at a final concentration of 0.5% v/v or with compounds in DMSO with a resulting final DMSO concentration of 0.5% v/v. Compound treatment was done at concentrations of 0.39, 0.78, 1.56, 3.12, 6.24, 12.5, 25, 50, 100, and 200 uM in duplicate on each plate. Cells were treated with compounds for 1, 24, or 72 hr. Carbonyl […] m-chloro-phenylhydrazone (CCCP) and taxol were used as positive controls for mitochondrial function and cytoskeletal stability, respectively; DMSO served as the negative control for this experiment. Cells were fixed by the direct addition of 50 uL formaldehyde in Hank's Balanced Salt Solution (HBSS) to a final concentration of 3.7%. After incubation in the fixation medium for 30 min at room temperature (293-298 K), cells were rinsed twice with HBSS and treated with cell permeabilization buffer (16 uL of 0.5% Triton X-100) for 10 min at room temperature (293-298 K) before labeling. For mitochondrial membrane potential and mitochondrial measurements, pre-fixed cells were incubated with 50 uL of MitoTracker Red CMXRos (Invitrogen) at a concentration of 250 nM for 30 min before fixation. In the remaining cases, post-fixed cells were labeled by incubation with a multiplexed mixture of primary antibodies in HBSS for 60 min at room temperature (293-298 K) to detect immunoreactivity of c-Jun (1:500), phospho-histone H3 (1:100), phospho-histone H2A.x (1:200), p53 (1:400), alpha-tubulin (1:200) and Hoechst 33342 (2 ug/mL). Cells were labeled for multiplexed imaging on two separate plates: a) Hoechst 33342, MitoTracker Red, phospho-histone H3, and alpha-tubulin, and b) Hoechst 33342, phospho-histone H2A.x, and c-Jun. A final rinse with HBSS (50 uL) was performed before analysis. The primary and secondary antibodies for the proteins were phospho-histone H3 (rabbit anti-phospho-histone H3 and FITC-donkey anti-rabbit IgG), phospho-histone H2A.x (mouse anti-phospho-histone H2A.x and FITC-donkey anti-mouse IgG), c-Jun (rabbit anti-phospho-c-Jun and Cy3-donkey anti-rabbit IgG), p53 (sheep anti-p53 and Cy5-donkey anti-sheep IgG), alpha-tubulin (mouse anti-alpha-tubulin and Cy5-donkey anti-mouse IgG). These antibodies are available as the CellCiphr HepG2 assay kit (Millipore).Digital images of each well were captured using a Cellomics ArrayScan VTI (Thermo Scientific Cellomics) (0.8 NA objective, 0.63x optical coupler, and XF-93 filter set) at 20x magnification. The images were acquired using the autofocus feature of the ArrayScan instrument, which entails the following steps. First, the camera focuses on channel 1 (Hoechst 33342), where nuclei are identified. Second, a Z offset of 1 um is used for capturing mitochondria (MitoTracker Red). […]
SMILES,outcome,AC50
CNC(=O)Oc1cccc(N=CN(C)C)c1,inactive,–
CC(C)(C)C(O)/C(=C\c1ccc(Cl)cc1Cl)n1cncn1 (stereo not given),inactive,–
ClC1C(Cl)C(Cl)C(Cl)C(Cl)C1Cl (stereo not given),inactive,–
CCOc1nc(NC)nc(NC(=O)NS(=O)(=O)c2ccccc2C(=O)OC)n1,inactive,–
N#CN,inactive,–
O=C(O)CCCOc1ccc(Cl)cc1Cl,inactive,–
CNC(=O)CSP(=S)(OC)OC,inactive,–
O=C(NC(=O)c1c(F)cccc1F)Nc1ccc(OC(F)(F)C(F)OC(F)(F)F)c(Cl)c1 (stereo not given),inactive,–
O=C(O)C(F)(F)C(F)(F)C(F)(F)C(F)(F)C(F)(F)C(F)(F)C(F)(F)F,inactive,–
CCOCN(C(=O)CCl)c1c(C)cccc1CC,inactive,–
CC[C@H](C)[C@H]1O[C@]2(C=C[C@@H]1C)C[C@@H]1C[C@@H](C/C=C(\C)[C@@H](O[C@H]3C[C@H](OC)[C@@H](O[C@H]4C[C@H](OC)[C@@H](O)[C@H](C)O4)[C@H](C)O3)[C@@H](C)/C=C/C=C3\CO[C@@H]4[C@H](O)C(C)=C[C@@H](C(=O)O1)[C@]34O)O2 (tested in a mixture with another compound),inactive,–
CCCN(CCC)c1c([N+](=O)[O-])cc(C(F)(F)F)cc1[N+](=O)[O-],inactive,–
[2H]C1([2H])[n+]2ccccc2-c2cccc[n+]2C1([2H])[2H],inactive,–
Clc1ccccc1-c1nnc(-c2ccccc2Cl)nn1,inactive,–
Oc1cc(Cl)ccc1Oc1ccc(Cl)cc1Cl,inactive,–
CC(C)(C)C(O)C(Oc1ccc(Cl)cc1)n1cncn1 (stereo not given),inactive,–
C#CCN1C(=O)COc2cc(F)c(N3C(=O)C4=C(CCCC4)C3=O)cc21,inactive,–
CCOC1Oc2ccc(OS(C)(=O)=O)cc2C1(C)C (stereo not given),inactive,–
COP(=S)(OC)Oc1ccc(SC)c(C)c1,–,59.1 µM (active)
O=S1OCC2C(CO1)C1(Cl)C(Cl)=C(Cl)C2(Cl)C1(Cl)Cl (stereo not given),–,118 µM (active)

SMILES,outcome,AC50
COP(=S)(OC)Oc1ccc([N+](=O)[O-])cc1,inactive,–
CN1CSC(=S)N(C)C1,inactive,–
CCN(CC)C(=O)SCc1ccc(Cl)cc1,inactive,–
CCCN(CCOc1c(Cl)cc(Cl)cc1Cl)C(=O)n1ccnc1,inactive,–
O=C(Nc1ccccc1)Nc1cnns1,–,76.2 µM (active)
CNC(=O)/C=C(\C)OP(=O)(OC)OC,inactive,–
CCC(C)(C)C(=O)OC1=C(c2ccc(Cl)cc2Cl)C(=O)OC12CCCCC2,inactive,–
CCS(=O)(=O)c1cccnc1S(=O)(=O)NC(=O)Nc1nc(OC)cc(OC)n1,inactive,–
O=S(=O)(O)C(F)(F)C(F)(F)C(F)(F)C(F)(F)C(F)(F)C(F)(F)C(F)(F)C(F)(F)F,inactive,–
CC1(C)C(C=C(Cl)Cl)C1C(=O)OC(C#N)c1ccc(F)c(Oc2ccccc2)c1 (stereo not given),inactive,–
COc1nn(CSP(=S)(OC)OC)c(=O)s1,inactive,–
CC(C)N(C(=O)COc1nnc(C(F)(F)F)s1)c1ccc(F)cc1,inactive,–
C[C@H]1[C@H](c2ccc(Cl)cc2)SC(=O)N1C(=O)NC1CCCCC1,inactive,–
O=[N+]([O-])/N=C1\NCCN1Cc1ccc(Cl)nc1,inactive,–
OCCOc1ccccc1,inactive,–
Cc1cc(C)nc(NC(=O)NS(=O)(=O)c2ccccc2C(=O)OC2COC2)n1,inactive,–
Oc1ccc(Cl)cc1Cc1ccccc1,inactive,–
COC(=O)c1ccccc1S(=O)(=O)NC(=O)N(C)c1nc(C)nc(OC)n1,inactive,–
CC(C)OC(=O)Nc1cccc(Cl)c1,inactive,–
CCC(C)(NC(=O)c1cc(Cl)c(C)c(Cl)c1)C(=O)CCl (stereo not given),inactive,–

# — PubChem BioAssay (EPA / NIEHS)
